From the supplement of paper PMC12067926

Experiments:
Test in all cases: relative growth (AUC of 72 h growth curve relative to DMSO control, dAUC) (ratio); higher = more growth (less inhibition), active = hit call of the paper
Settings in all cases: 20 µM;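 active = growth AUC significantly below the DMSO wells by Dunnett test; inactive = the rest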
[1] = test system: Aeromonas 1 (Aeromonas sp. AE235)
Procedure, shortened: (§1)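 Whole sediment communities and bacterial isolates from Icelandic stream sediments and Silwood Park soil were brought to carrying capacity in Luria–Bertani medium. They were then diluted 1:100 into 96-well plates with each chemical at 20 µM in 1% DMSO, and A600 was recorded every hour for 72 h. The area under each growth curve, integrated by spline, was averaged across three biological replicates. This figure, divided by the mean of the DMSO controls, gives relative growth (dAUC).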

[2] = test system: Aeromonas 2 (Aeromonas sobria)
Procedure, shortened: as §1

[3] = test system: Aeromonas 3 (Aeromonas popoffii)
Procedure, shortened: as §1

[4] = test system: Argrobacterium 1 (Agrobacterium sp.)
Procedure, shortened: as §1

[5] = test system: Arthrobacter 1 (Arthrobacter humicola)
Procedure, shortened: as §1

[6] = test system: Arthrobacter 2 (Arthrobacter humicola)
Procedure, shortened: as §1

[7] = test system: Arthrobacter 3 (Arthrobacter sp.)
Procedure, shortened: as §1

Community 4 = test system: Community 4
Procedure, shortened: as §1

Community 6 = test system: Community 6
Procedure, shortened: as §1

Community 7 = test system: Community 7
Procedure, shortened: as §1

Community 8 = test system: Community 8
Procedure, shortened: as §1

Community 9 = test system: Community 9
Procedure, shortened: as §1

[8] = test system: Flavobacterium 1 (Flavobacterium glaciei)
Procedure, shortened: as §1

[9] = test system: Flavobacterium 2 (Flavobacterium succinicans)
Procedure, shortened: as §1

[10] = test system: Hymenobacter 1 (Hymenobacter glaciei)
Procedure, shortened: as §1

[11] = test system: Microbacterium 1 (Microbacterium arborescens)
Procedure, shortened: as §1

[12] = test system: Neobacillus 1 (Neobacillus soli)
Procedure, shortened: as §1

[13] = test system: Oryzobacter 1 (Oryzobacter terrae)
Procedure, shortened: as §1

[14] = test system: Paenibacillus 1 (Paenibacillus castaneae)
Procedure, shortened: as §1

Measured: relative growth

CC1(C)[C@H](C(=O)O[C@H](C#N)c2cccc(Oc3ccccc3)c2)[C@@H]1C=C(Br)Br
inactive: [1] 1.05 | [2] 1.04 | [3] 1.09 | [4] 1.09 | [5] 1.16 | [6] 0.949 | [7] 0.946 | Community 4 1.01 | Community 6 1.06 | Community 7 1.07 | Community 8 1.06 | Community 9 1.05 | [8] 1.08 | [9] 1.02 | [10] 1.06 | [11] 1.03 | [12] 1.1 | [13] 1.08 | [14] 0.958

Cc1cc(C(C#N)c2ccc(Cl)cc2)c(Cl)cc1NC(=O)c1cc(I)cc(I)c1O (configuration not stated)
active: [2] 0.788 | [5] 0.0129 | [6] 0.011 | [7] 0.0114 | Community 4 0.631 | Community 6 0.454 | Community 9 0.394 | [8] 0.0126 | [9] 0.794 | [10] 0.00496 | [12] 0.729 | [13] 0.00516 | [14] 0.325
inactive: [1] 0.979 | [3] 0.96 | [4] 0.833 | Community 7 0.817 | Community 8 0.725 | [11] 0.99

N#Cc1c(Cl)c(Cl)c(Cl)c(C#N)c1Cl
inactive: [1] 1.04 | [2] 0.898 | [3] 1.01 | [4] 0.958 | Community 4 1.08 | Community 6 0.965 | Community 7 0.891 | Community 8 1.02 | Community 9 0.784 | [11] 1.06 | [12] 0.966
active: [5] 0.567 | [6] 0.136 | [7] 0.599 | [8] 0.681 | [9] 0.543 | [10] 0.352 | [13] 0.632 | [14] 0.0717

CC1(C)C(C=C(Cl)Cl)C1C(=O)OC(C#N)c1ccc(F)c(Oc2ccccc2)c1 (configuration not stated)
inactive: [1] 0.997 | [2] 1 | [3] 1.07 | [4] 1.03 | [5] 1.19 | [6] 0.879 | [7] 0.946 | Community 4 0.954 | Community 6 0.928 | Community 7 0.868 | Community 8 1.06 | Community 9 0.995 | [8] 1.02 | [9] 0.998 | [10] 1.03 | [11] 1.04 | [12] 0.981 | [13] 1.14 | [14] 0.826

Cc1nnc(-c2ccccc2)c(=O)n1N
inactive: [1] 0.991 | [2] 0.975 | [3] 0.993 | [4] 1.03 | [5] 0.986 | [6] 0.946 | [7] 1.04 | Community 4 0.882 | Community 6 0.909 | Community 7 1.12 | Community 8 0.974 | Community 9 0.918 | [8] 0.963 | [9] 0.956 | [10] 0.868 | [11] 1.01 | [12] 0.937 | [13] 1.12 | [14] 0.905

CCCN(CCC)C(=O)SCc1ccccc1
inactive: [1] 1.03 | [2] 1.02 | [3] 1 | [4] 1.04 | [5] 1.05 | [6] 0.932 | [7] 1.02 | Community 4 0.997 | Community 6 0.996 | Community 7 1.01 | Community 8 1.08 | Community 9 1.03 | [8] 0.979 | [9] 0.952 | [10] 1.15 | [11] 1.05 | [12] 1.02 | [13] 1.08 | [14] 1.01

CCC(=O)Nc1ccc(Cl)c(Cl)c1
inactive: [1] 0.948 | [2] 0.953 | [3] 0.955 | [4] 0.923 | [5] 1.12 | [6] 1 | [7] 1.02 | Community 4 1.07 | Community 6 1.01 | Community 7 0.951 | Community 8 1.06 | Community 9 1.03 | [8] 1.02 | [9] 0.965 | [10] 0.981 | [11] 1.02 | [12] 0.962 | [13] 1.02 | [14] 0.968

Fc1ccc(Oc2ccnc3cc(Cl)cc(Cl)c23)cc1
inactive: [1] 1.01 | [2] 1.03 | [3] 1 | [4] 1.06 | [5] 0.954 | [6] 1.1 | [7] 1.08 | Community 4 0.987 | Community 6 0.935 | Community 7 0.843 | Community 8 1.01 | Community 9 1.03 | [8] 1.04 | [9] 1.01 | [10] 1.13 | [11] 0.999 | [12] 1.09 | [13] 1.01 | [14] 0.927
